PubChem BioAssay (NCI)
This is part of a sample that, as a whole, favours compounds with a hit. Of some 79,000 tested, about 15% had one in any assay. The source made the active and inactive calls. Cut-off read from the data, not from the text of the source: active = growth inhibition above about 70%; inactive = the rest.

assay: NCI Yeast Anticancer Drug Screen. Data for the cln2 rad14 strain (AID 165);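 note: 0% = growth equal to vehicle treated cultures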; settings: S. cerevisiae cln2 rad14 strain, at 50.0 µM, stronger effect = higher value
Description: Growth inhibition of yeast strains with defined genetic alterations is measured as a screen for potential anti-cancer activity. Selected strains with alterations in DNA damage repair or cell cycle control were exposed to compounds and growth inhibition was measured relative to vehicle treated controls. The strain used in this assay is cln2 rad14

Compound | growth inhibition
O=C(C[n+]1ccncc1)c1ccc2c(c1)CCCC2 | -5.95% (inactive)
C=C(Cl)C(=C)CCC(Cl)C(C)(C)Cl (stereo not given) | 2.5% (inactive)
CSc1cccc(N)c1 | 6.1% (inactive)
CC1(C)OC2COC(CNCC3OCC4OC(C)(C)OC34)C2O1 (stereo not given) | -22.3% (inactive)
Clc1cc(Cl)cc(Nc2nc3ccccc3nc2-c2cccs2)c1 | 3.35% (inactive)
Cc1ccc(NC(=O)OCCN(C)C)cc1Cl | 11.1% (inactive)
CCCC(CO)OC(=O)Nc1ccc(-c2ccccc2)cc1 (stereo not given) | -56% (inactive)
N/C(=N\Cl)C(Cl)(Cl)Cl | -26.6% (inactive)
CCCCCCCCCCCCCCNC(=O)CCl | -8.5% (inactive)
Cc1ccc(C(=O)Nc2ccc3c(c2)Cc2ccccc2-3)cc1 | -5% (inactive)
CN=C(N)SCCSC(N)=NC | -13.5% (inactive)
Cc1ccc(NC(=O)Oc2ccc(Br)cc2Br)c([N+](=O)[O-])c1 | 11.2% (inactive)
CCOC(=O)c1ccc(NC(=O)Sc2ccccc2C)cc1 | 7.5% (inactive)
Clc1ccccc1CN1COc2c(ccc3ccccc23)C1 | 19.6% (inactive)
CCOP(=O)(OCC)OCCCCn1cnc2c1c(=O)n(C)c(=O)n2C | -38% (inactive)
NNc1cccc(Cl)n1 | 17.6% (inactive)
CCOC(=O)/C(C#N)=C/c1c[nH]c2ccccc12 | 23.8% (inactive)
CCS(=O)(=O)N(CC(=O)O)Cc1ccccc1 | 0.95% (inactive)
CCCCCCCCCCCO | -6.8% (inactive)
CC(C)OC(=S)SCC(=O)c1ccc(-c2ccccc2)cc1 | -2.45% (inactive)

Compound | growth inhibition
CC1CCCC(C(O)CC2CC(=O)NC(=O)C2)C1O (stereo not given) | -29.8% (inactive)
CC1SCC(=O)N1c1nncs1 (stereo not given) | -46.2% (inactive)
CCOC(=O)CC1(C)OCC(c2ccccc2)O1 (stereo not given) | -15% (inactive)
CC(O)COc1ccccc1Cl (stereo not given) | -46.9% (inactive)
CCOC(=O)C(C)Sc1ncnc2nc[nH]c12 (stereo not given) | 20.9% (inactive)
O=C(O)C(=O)c1ccc(O)cc1O | -35.9% (inactive)
C[Si](C)(C)Nc1ncnc2c1ncn2[Si](C)(C)C | -9.3% (inactive)
CSc1ccc(NC(=S)SCc2ccc3c(c2)OCO3)cc1Cl | 84.3% (active)
C/C(=N/NC(N)=O)c1c(C)c(Cl)cc(Cl)c1OCCCC(C)C | -6.1% (inactive)
CN1C/C(=C\C=C\c2ccccc2)C(=O)/C(=C/C=C/c2ccccc2)C1 | 11.8% (inactive)
CC1(C)Cc2cccc(OC(=O)NO)c2O1 | -37.8% (inactive)
O=c1c(-c2ccc(O)cc2)coc2cc(OC3OC(CO)C(O)C(O)C3O)cc(O)c12 (stereo not given) | -10.7% (inactive)
CC(O)CCC(O)CCCO (stereo not given) | -17.1% (inactive)
c1cncc(CNc2ncn[nH]2)c1 | -50.3% (inactive)
CCOC(=O)C(C)N1CCCCCCC1 (stereo not given) | -26.2% (inactive)
COC(=O)C1CCC(/C(C#N)=C2/CCC(C(=O)OC)[N-]2)=N1.COC(=O)C1CCC(/C(C#N)=C2/CCC(C(=O)OC)[N-]2)=N1.[Cu+2] (stereo not given) | -43.3% (inactive)
CCCCCC(/C=C/[C@@H]1[C@H]2CC(=O)O[C@H]2C[C@H]1N1CCOCC1)OC1CCCO1 (stereo not given in full) | -35.1% (inactive)
COc1cc(C(=O)O)c([N+](=O)[O-])c(OC)c1OC | -11.2% (inactive)
CSCCC(NCc1c(O)ccc2c(C)cc(=O)oc12)C(=O)O (stereo not given) | 25.9% (inactive)
C=C[C@]1(C)C[C@@H](OC(=O)CO)[C@@]2(C)[C@H](C)CC[C@]3(CCC(=O)[C@H]32)[C@@H](C)[C@@H]1O | 30.2% (inactive)
